Assay outcomes: PubChem BioAssay, National Center for Advancing Translational Sciences (NCATS)
KB-3-1 tox: qHTS assay for MDR1-selective chemotherapeutics: Primary screen using the parental adenocarcinoma cell KB-3-1. KB-3-1 viability, CellTiter-Glo ATP luminescence, 72 h. Potency, µM (titrated, usually from 46.1 µM), most hits filed as cytotoxic. actives 1.4% (n = 400,000). AID 1347075, 2019; note: nearly all actives have a fitted effect of over 60% in size
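Cytotoxicity in the drug-sensitive parental line KB-3-1 was scored as loss of CellTiter-Glo luminescence following 72 h incubation with compound. Values come from curve fitting of normalized concentration-response data.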
MCF10A rereplic: A quantitative high throughput screen for small molecules that induce DNA re-replication in MCF 10a normal breast cells; MCF 10A DNA re-replication, Hoechst nuclear intensity, 48 h; Potency, µM (titrated, usually from 46.1 µM), most hits filed as activators; actives 2.9% (n = 350,000); AID 624296, 2012; note: nearly all actives have a fitted effect of over 50% in size
SW480 rerep: A quantitative high throughput screen for small molecules that induce DNA re-replication in SW480 colon adenocarcinoma cells. SW480 DNA re-replication, Hoechst DNA content imaging, 48 h. Potency, µM (doses to about 46.1 µM), actives largely listed as activators. actives 1.8% (n = 340,000); note: nearly all actives have a fitted effect of over 55% in size
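Image-based read-out: total Hoechst fluorescence of nuclei (405 nm excitation, 500-530 nm emission), with hits raising the fraction of high-intensity nuclei. SW480 colon cells incubated 48 hr with compounds at 37 C.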
KB-V1 cytotox: qHTS assay for MDR1-selective chemotherapeutics: Primary screen using the drug-selected MDR subline cells KB-V1; AID 1347076, 2019; actives 3.4% (n = 400,000); Potency, µM (highest dose often 46.1 µM), actives largely listed as cytotoxic; KB-V1 MDR cells viability, CellTiter-Glo, 72 h; note: nearly all actives have a fitted effect of over 60% in size
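KB-V1 MDR subline cells in DMEM (phenol-red free, 10% FBS) exposed to compounds in qHTS concentration series for 72 h at 37 degrees C. Viability read by CellTiter-Glo luminescence; concentration-effect curves fitted after normalization and correction.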
HT1080 IDH1KD tx: qHTS for induction of synthetic lethality in tumor cells producing 2HG: qHTS for the HT-1080-IDH1KD cell line | HT-1080 IDH1 knockdown viability, ATP luminescence, 48 h | actives 2% (n = 360,000) | AID 686971, 2013 | Potency, µM (highest dose often 46.1 µM), most hits filed as cytotoxic
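In this qHTS, HT-1080 cells depleted of IDH1 are exposed for 48 h at 37 °C to compound titrations. Toxicity is scored from CellTiter-Glo luminescence, with DMSO as full viability and medium alone as none.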
HT1080-NT tox: qHTS for induction of synthetic lethality in tumor cells producing 2HG: qHTS for the HT-1080-NT fibrosarcoma cell line. HT-1080-NT fibrosarcoma viability, CellTiter-Glo ATP luminescence, 48 h. Potency, µM (highest dose often 46.1 µM), most hits filed as cytotoxic. actives 1.6% (n = 360,000). AID 686970, 2013;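 note: NT is the 2HG producing partner of a matched IDH1 knockdown line; nearly all actives have a fitted effect of over 55% in size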
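Fibrosarcoma NT cells, 750 per well in 5% FBS RPMI, were exposed to compound for 48 hours. Viability: CellTiter-Glo luminescence.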
Hits are given with their value; i = inactive; ? = inconclusive; nt = no result given; [ ] = dose if it differs, or a comment. Rows were chosen to be rich in hits. Some 8% of all compounds tested hit in one or more screens of this group. Calls come from the whole dose curve; as a rule, active = well fitted curve in the direction sought with a large enough effect; inconclusive = small, poorly fitted or top-dose-only effect, or another doubt; inactive = no such curve, though single readings can be large; an effect the other way counts as inactive or inconclusive.

SMILES | KB-3-1 tox | MCF10A rereplic | SW480 rerep | KB-V1 cytotox | HT1080 IDH1KD tx | HT1080-NT tox
O=C(CCN1CCN(c2ccccc2F)CC1)Nc1ccc(F)cc1 | i | i | i | i | i | i
Cc1ccc2sc(N(Cc3cccnc3)C(=O)CCOc3ccccc3)nc2c1C | i | nt | nt | i | nt | nt
CCN1C(=O)c2cccc3c(S(=O)(=O)N4CCNCC4)ccc1c23 | i | ? | 6.5µM | i | i | i
CCOc1ccc(S(=O)(=O)NCc2cccnc2)cc1NC(=O)c1ccccc1F | 18.4µM | 13µM | 9.2µM | ? | i | i
CN(C)CCNC(=O)c1cccc(-c2cc(NC=O)c3ncc(-c4cccc(C(F)(F)F)c4)n3c2)c1 | i | nt | nt | i | 16µM | 29µM
Cc1ccc(NS(=O)(=O)c2cc(NC(=O)c3cc4c(s3)CCCC4)ccc2C)c(C)c1 | i | i | i | 3.66µM | i | i
COc1ccc(Cl)cc1NC(=S)NCCSc1ccc(C)cc1 | i | 23µM | i | i | i | i
O=C(N/N=C/c1c[nH]c2ccccc12)c1cc(-c2ccc3ccccc3c2)n[nH]1 | ? | 2.59µM | 11.6µM | ? | 5.8µM | 7.31µM
Cc1sc2nc3ccc(N4CCCC4)nn3c(=O)c2c1C | ? | i | i | 16µM | i | i
COC(=O)c1cccc(NC(=O)Nc2ccc(Cl)c(Cl)c2)c1 | i | ? | i | 15µM | ? | ?
COc1ccc(C(=O)Nc2cccc3c2CCCC3)cc1 | 23.1µM | 13µM | ? | i | ? | ?
COc1ccc(S(=O)(=O)N2CCOCC2)cc1NC(=O)CCCOc1ccc(Cl)cc1C | i | i | i | i | i | i
C/C(=N\NC(=O)Cn1nc(C)c(Br)c1C)c1cccs1 | i | i | i | 15µM | i | i
CN1CC=C2C(C#N)=C(N)C(C#N)(C#N)C(c3cccc(Cl)c3Cl)C2C1 (stereo not drawn) | i | ? | i | 21µM | i | i
Cc1cc(C(=O)NCc2ccccc2C)c2c(C)nn(-c3cccc(F)c3)c2n1 | i | nt | nt | i | nt | nt
COc1ccccc1OCc1ccc(C(=O)N2CCN(C(=O)c3ccco3)CC2)cc1 | i | i | i | 5.2µM | i | i
CCC(NC(=O)CCl)c1ccc(C)cc1 (stereo not drawn) | 21µM | i | i | ? | ? | ?
CCOC(=O)C1CCN(C(=O)CN2c3ccc(C(C)C)cc3-c3ccccc3S2(=O)=O)CC1 | i | nt | nt | i | nt | nt
CCCCCCCCN1C(=O)[C@H](CC(=O)NCc2cccc3ccccc23)C[C@@]2(C(=O)OCC)CCC=C12 | i | nt | nt | ? | ? | ?
CCCn1c(NC(=O)c2cccc(S(=O)(=O)N3CCCC3)c2)nc2ccccc21 | 16µM | 18µM | ? | 16µM | ? | ?
Cc1nc2c(C(=O)NCc3ccc4c(c3)OCO4)cnn2c(C)c1Cc1ccc(F)cc1Cl | ? | ? | i | i | i | i
COc1cc(NC(=O)CCn2cnc3ccccc3c2=O)cc(OC)c1 | i | nt | nt | i | nt | nt
Cc1cccc(N2CCN(Cc3nnc(-c4ccc5c(c4)OCO5)o3)CC2)c1C | i | nt | nt | i | nt | nt
COc1ccc2c(CNCCc3ccccc3OC)c(C(=O)O)n(Cc3ccc(F)cc3Cl)c2c1 | 21µM | nt | nt | i | nt | nt
COC(=O)c1ccc(C(=O)OC)c(NC(=S)N2CCCCC2C)c1 (stereo not drawn) | i | i | i | 15µM | i | i
SMILES | KB-3-1 tox | MCF10A rereplic | SW480 rerep | KB-V1 cytotox | HT1080 IDH1KD tx | HT1080-NT tox
CCc1ccc(NC(=O)CCCc2nc(-c3ccco3)no2)cc1 | i | nt | nt | i | nt | nt
Cc1ccc(C(=O)NCc2ccc(N(C)C)cc2)cc1NC(=O)c1nsc2ccccc12 | i | nt | nt | i | nt | nt
CN(C)S(=O)(=O)c1ccc(N2CCN(S(=O)(=O)c3ccc(F)cc3)CC2)c(Cl)c1 | ? | i | i | 5.8µM | 7.08µM | 10µM
COc1ccccc1CNC(=O)Cn1c(=O)oc2cc(S(=O)(=O)NCc3ccccc3)ccc21 | ? | nt | nt | i | nt | nt
COc1ccc(C(NC(=O)C2CCN(CCOc3ccc(Cl)cc3)CC2)c2cccs2)cc1 (stereo not drawn) | i | nt | nt | i | ? | 21µM
CCOc1ccc(OCC(=O)Nc2c(C(=O)Nc3ccc(C)cc3)oc3ccccc23)cc1 | i | nt | nt | i | nt | nt
N[C@H](COP(=O)(O)O)C(=O)O | nt | i | i | nt | nt | nt
CC(=O)c1ccc2noc(-c3ccccc3)c2c1 | i | i | i | ? | i | i
O=C(Nc1cccc(Cl)c1)c1ccc2c(c1)CCN2S(=O)(=O)c1ccccc1 | i | nt | nt | i | nt | nt
CCCOc1ccccc1C1NC(=O)NC(C)=C1C(=O)OCc1ccccc1 (stereo not drawn) | i | i | i | 21µM | ? | ?
O=C(NCCc1cccc(Cl)c1)c1ccc(Cl)c([N+](=O)[O-])c1 | i | i | i | i | i | ?
CC(=O)c1nn(-c2ccccc2)cc1C(=O)c1cccc(Br)c1 | i | 1.64µM | ? | i | i | i
COC(=O)c1cc(=O)n(Cc2ccco2)c(=Nc2ccc(F)c(Cl)c2)s1 | 18.4µM | 7.31µM | ? | ? | ? | ?
COc1ccc(NC(=O)c2cc3c(=O)n(Cc4cccs4)ccc3nc2C)cc1 | i | nt | nt | i | nt | nt
O=C(CC(C(=O)N1CCc2ccccc21)n1ccnc1)NCC1CCCO1 (stereo not drawn) | i | i | i | i | i | i
CCOc1ccccc1/C=N\Nc1cnn(Cc2ccccc2)c(=O)c1Cl | i | ? | i | i | i | i
Cc1cc(C)cc(NC(=O)/C(C#N)=C/c2cn(CC(=O)NCc3ccco3)c3ccccc23)c1 | ? | i | ? | ? | 9.2µM | 10µM
CCN(C(=O)c1cc2c(=O)n(CC)c3ccccc3c2s1)c1cccc(C(F)(F)F)c1 | i | nt | nt | i | nt | nt
CC(=O)Nc1ccc(S(=O)(=O)N2CCN(c3ccc(C)c(C)c3)CC2)cc1 | i | nt | nt | i | nt | nt
CCOc1ccc2nc(NCCNC(=O)c3cc(OC)c(OC)c(OC)c3)c(C#N)cc2c1 | i | 23µM | 6.5µM | i | i | i
O=C1/C(=C\c2ccco2)SC(=S)N1c1ccc(O)cc1 | i | i | 20.6µM | i | i | i
CCn1c(-c2csc(C(C)C)c2)n[nH]c1=S | i | i | i | 21µM | i | i
CC(C)(C)C(=O)Nc1cc(-c2cccc(Br)c2)nn1-c1ccccc1 | i | nt | nt | i | nt | nt
O=[N+]([O-])c1ccc(-c2cn3nc(-c4ccccc4)c(-c4ccccc4)nc3n2)cc1 | i | 3.7µM | ? | i | i | ?
COC12NC(=O)N(C)C1(OC)C(=O)N(C)C(=O)N2C (stereo not drawn) | i | ? | 0.651µM | i | i | i
